High-throughput results (PubChem)
This excerpt belongs to a sample that is enriched for hits.
Lassa entry inh = blocks Lassa virus binding to or entry into cells | Lassa virus pseudotype entry inhibition, cell reporter | Potency, µM (titrated, usually from 37.9 µM), without a hit: at the highest dose activity change, negative = inhibition, hits mostly inhibitors | actives 1.2% (n = 300,000); calls by dose curve; tested in HEK293 cells; note: potency is the fitted concentration of half-maximal effect; % is set by controls: 0 for no effect and ±100 for the full control effect; nearly all actives have a fitted effect of over 50% in size
MARV entry inh = blocks Marburg virus binding to or entry into cells; actives 1.8% (n = 300,000); Marburg virus pseudotyped entry inhibition, cell reporter; Potency, µM (top dose mostly 37.8 µM), without a hit: at the top dose activity change, negative = inhibition, actives largely listed as inhibitors; calls by dose curve; tested in HEK293 cells; note: potency is the fitted concentration of half-maximal effect; % is set by controls: 0 for no effect and ±100 for the full control effect
Shiga inhibitor = blocks Shiga toxin action in Vero cells | inhibition, % at 38.7 µM | Vero cells, Shiga toxin protein synthesis inhibition reporter | AID 2315 | actives 9.2% (n = 290,000); in the data active = inhibition mostly above about 28%, no sharp cut-off; inactive = mostly below about 43%; note: 0% is about no effect
CHX counter = counter-screen for Shiga toxin inhibitors: cycloheximide protein synthesis inhibition. cell reporter, cycloheximide protein synthesis inhibition counterscreen. AID 2314. max response, %. actives 12% (n = 300,000); in the data active = max response mostly above about 13%, no sharp cut-off; inactive = mostly below about 14%; note: read at 38.3 µM for the half of the compounds with a filed dose; 0% is about no effect
AMA1 RON2 block = AMA1-RON2 (P. falciparum) interaction inhibition; AID 720542; AlphaScreen AMA1-biotinylated RON2 peptide binding; Potency, µM (doses to about 58.2 µM), for inactives: top-dose activity change, negative = inhibition, most hits filed as inhibitors; actives 0.2% (n = 360,000); active = well fitted inhibition curve with a large enough effect; inconclusive = small, poorly fitted or top-dose-only effect; inactive = no such curve, though single readings can be large or run the other way;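 note: potency is the fitted concentration of half-maximal effect; 0% = vehicle wells and -100% = peptide control; nearly all actives have a fitted effect of over 45% in size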
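AMA1 (3D7) with his tag at 25 nM final met compounds first, then biotinylated RON2 peptide at 25 nM; detection used donor plus acceptor beads, 10 µg/mL apiece, read by AlphaScreen after 30 min at room temperature.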
Starred values were filed as active, the others as inactive; ? = inconclusive; nt = no result given; [ ] = dose if it differs, or a comment.

SMILES | Lassa entry inh | MARV entry inh | Shiga inhibitor | CHX counter | AMA1 RON2 block
O=C(CCc1ccc(S(=O)(=O)NC2CCCCC2)cc1)NCc1ccccn1 | -1.4% | 4.0% | 97.6* | 44.3* | 30.0%
COc1ccc(-c2cc(C(=O)N3CCN(c4ncccn4)CC3)c3ccccc3n2)cc1 | nt | nt | nt | nt | 2.4%
Cc1ccc(SCC(=O)NCc2ccco2)cc1 | 15.6% | -10.5% | 39.6 | 17.1* | -13.7%
CC(=O)Nc1sc(N/N=C/c2ccccc2F)nc1-c1ccc(C)cc1 | nt | -8.6% | 92.4* | 41.6* | -1.0%
O=C(Nc1cccc2cccnc12)c1cccs1 | nt | nt | 79.2 | 37.4* | nt
CCOC(=O)NN=C1CCC(c2ccccc2)CC1 (stereo not given) | nt | nt | 10.1 | 9.8* | 17.4%
O=C(c1ccc(C(F)(F)F)cc1)C1CCCN(C(=O)CCn2cncn2)C1 (stereo not given) | nt | nt | 6.2 | 18.0 | 0.0%
COc1ccccc1NS(=O)(=O)c1cc(C)ccc1C | 0.1% | 10µM* | 0.8 | 0.6 | 1.4%
COc1cccc(NC(=O)c2cccs2)c1 | 14.9% | 5.8% | 134.8* | 54.0* | 0.1%
CC(C)c1ccc2c(c1)CC[C@H]1[C@](C)(CN)CCC[C@]21C | nt | nt | nt | nt | 2.2%
CN(C)c1nnnn1-c1ccc(Oc2ccccc2)cc1 | -21.7% | ? | 2.9 | 10.3 | 4.7%
COc1cccc(-c2nc3ccc([N+](=O)[O-])cc3o2)c1 | ? | ? | 29.4* | 12.5 | 1.6%
NS(=O)(=O)c1ccc(NC(=O)CSc2ccccn2)cc1 | 21.4% | -10.3% | -4.2 | 8.0 | 25.4%
Cc1ccc(NC(=O)/C=C/c2ccc(Cl)cc2)nc1 | 1.5% | -25.6%[46.1 µM] | 50.4* | 22.4* | -18.2%
O/N=C1/CC/C(=N\O)c2nn(-c3ccccc3)nc21 | 19.2% | 16.6% | 36.0 | 31.3* | 12.5%
O=C(CSc1ncnc2ccccc12)c1cccs1 | ? | ? | 31.3 | 14.1 | 62.9%
COCCCNC(=O)Cn1cnc2sc(C)c(S(=O)(=O)N3CC(C)CC(C)C3)c2c1=O (stereo not given) | -0.3% | ? | -3.5 | -5.0 | 2.0%
Fc1ccc(CNc2nc3ccc(Cl)cc3n3nnnc23)cc1 | 22.6%[46.1 µM] | 4.8%[46.1 µM] | nt | nt | nt
Cc1[nH]c2ccccc2c1C(=O)C(=O)NCC1CCCO1 (stereo not given) | 2.3% | ? | -13.4 | 7.4 | -8.0%
O=C(NC1CCCC1)C(c1cc2c(cc1[N+](=O)[O-])OCO2)N1CCCC1 (stereo not given) | ? | -26.8% | 65.5* | 18.4* | -8.4%
Cc1ccc(C(OCC(O)CNCc2ccc(F)cc2)c2ccccc2)cc1 (stereo not given) | nt | nt | -5.9 | -7.9 | -13.6%
Cc1ccn2cc(C34CC5CC(CC(C5)C3)C4)nc2c1 | 8.9% | ? | 95.0* | 35.5* | 4.9%
O=C(Nc1ccccc1)c1cc2ccccc2c(=O)s1 | 0.8% | -1.8% | 35.5* | 40.8* | 7.4%
Cc1ccc(-n2nc(C)c3c(C(=O)NCCc4ccccc4)cc(C)nc32)cc1 | -14.9%[46.1 µM] | nt | nt | nt | nt
CC1CCCN(CC(O)COc2ccc(-c3ccccc3)cc2)C1 (stereo not given) | 8.1% | ? | -4.8 | 1.0 | 8.4%
SMILES | Lassa entry inh | MARV entry inh | Shiga inhibitor | CHX counter | AMA1 RON2 block
O=C(Nc1cccnc1)Nc1cccc(F)c1 | nt | nt | 20.5 | 18.2* | 11.1%
O=C(CSc1ccc(-c2cccs2)nn1)N1CCCCC1 | 19.4% | ? | 52.0* | 46.3* | 10.7%
CC(C)c1ccc(CN(C(=O)c2cc3ccccc3oc2=O)C2CCS(=O)(=O)C2)cc1 (stereo not given) | 11.7%[46.1 µM] | -0.2%[46.1 µM] | -0.9 | 14.7 | 0.3%
COc1ccc(/C(C)=N/Nc2ccc(C(=O)O)cc2)cc1OC | ? | ? | 62.8 | 40.5* | -1.6%
COc1cc(CC(=O)NNC(=O)c2cc(C)oc2C)cc(OC)c1OC | -7.3% | 5.2% | -3.6 | -5.8 | 42.8%
CC(C)c1ccc2nc(N)sc2c1 | -5.0% | ? | 64.1* | 25.5* | 8.0%
COc1ccc(NC(=O)CC2C(=O)N(c3ccc(F)cc3)C(=S)N2NC(=O)c2ccc(Cl)cc2)cc1 (stereo not given) | 3.5% | -4.4% | 11.9 | 9.8 | -12.4%
CC1=C(C(=O)N2CCCCCC2)CC(CC(=O)NCCN2CCOCC2)C(=O)N1CCCN1CCCC1=O (stereo not given) | nt | nt | nt | nt | -11.3%
Cc1ccc(S(=O)(=O)NCc2nc(-c3cccc(C)c3)no2)cc1 | 8.2%[46.1 µM] | 8.7%[46.1 µM] | nt | nt | nt
COC(=O)c1ccc(OCC(=O)N2CCCc3ccccc32)cc1 | -10.0% | 15.2%[46.1 µM] | -3.1 | -0.1 | -11.7%
CN(C)c1ccc(/C=C2\CCCc3c2nc2ccccc2c3C(=O)O)cc1 | ? | 9.2%[46.1 µM] | 118.1* | 45.5* | -6.8%
COc1ccc(NC(=O)/C(C#N)=C/c2ncc([N+](=O)[O-])n2C)c(OC)c1 | -23.2% | -5.9%[46.1 µM] | -8.6 | -0.9 | 9.8%
COC(=O)c1ccc(CNC(=O)CSc2nc3ccccc3[nH]2)cc1 | -1.0% | 16.7%[46.1 µM] | -13.4 | -5.4 | 0.8%
O=[N+]([O-])c1ccc(OCCCOc2cccc3cccnc23)cc1 | 1.2%[46.1 µM] | ? | nt | 1.2 | -9.2%
COc1cc(O)c(C(CCN2CCN(c3ccccc3)CC2)c2ccc(N(C)C)cc2)c(OC)c1 (stereo not given) | nt | nt | 26.7 | -2.8 | 11.2µM*
COC(=O)c1ccccc1NC(=O)CSc1nnc(-c2cccnc2)o1 | nt | ? | 64.8 | 21.2* | -8.2%
O=C(Nc1ccc(O)cc1)c1cc2ccccc2c(=O)s1 | -2.3% | ? | 112.5* | 55.8* | -22.0%
Cc1cc2nc(CS)[nH]c2cc1C | nt | nt | 60.3 | 16.9* | 113.9%
N/C(CN1CCCCC1)=N\S(=O)(=O)c1cc(Cl)cc(Cl)c1 | nt | nt | 31.5 | -2.9 | -1.5%
O=C(CSc1nc2ccccc2s1)NCCOc1ccccc1 | 9.2% | ? | 17.2 | 15.3* | 16.7%
CCOC(=O)c1c(C)nc2sc(C(N)=O)c(N)c2c1-c1ccccc1 | -17.2% | -14.7% | -7.3 | -2.1 | 4.6%
O=C(O)c1ccc(/C=C2\CCCc3c2nc2ccccc2c3C(=O)O)cc1 | -3.5%[46.1 µM] | ? | -8.4 | -2.7 | -7.9%
CC(=O)NN1C(=O)c2ccccc2NC1c1ccccc1O (stereo not given) | -4.1%[46.1 µM] | 7.4%[46.1 µM] | -5.1 | -4.2 | 63.8%
COc1ccc(C(=O)c2ccc(OC)c(N)c2)cc1N | 13.7% | -13.0% | 122.4* | 50.3* | -4.6%
O=C(Nc1nc(-c2ccccc2)c(-c2ccccc2)o1)c1ccc(F)cc1 | -10.8% | 10µM* | 6.6 | 0.4 | 98.7%
SMILES | Lassa entry inh | MARV entry inh | Shiga inhibitor | CHX counter | AMA1 RON2 block
COc1ccc(OC)c2sc(N3CCN(C(=O)c4ccc5c(c4)CCCC5)CC3)nc12 | -12.2%[46.1 µM] | nt | nt | nt | nt
Cc1ccc(NC(=O)C(=O)c2c[nH]c3ccccc23)cc1 | nt | nt | 46.5* | 33.0* | 7.8%
CC(C)(C)C(=O)c1c(N)[nH]c(C(=O)c2ccccc2)c1-c1ccc(Br)cc1 | nt | nt | nt | nt | 46.4%
CCn1c(C)cc(/C=C2/SC(=S)N(CC(=O)O)C2=O)c1C | nt | nt | -12.6 | -4.6 | -0.8%
COc1ccc(OCc2cc(C(=O)NCCc3ccccc3)no2)c(Cl)c1 | nt | nt | -5.2 | -3.8 | -2.8%
CC(C)(C)c1ccc(C(=O)C2CCCN(C(=O)CN3CCCC3=O)C2)cc1 (stereo not given) | nt | nt | -2.6 | -1.1 | -1.1%
O=C(Nc1ccccn1)c1cc2ccccc2cc1O | 12.6%[46.1 µM] | 5.6%[46.1 µM] | 95.7* | 30.6* | 10.7%
